# Test results reported in paper PMC4336329 (PLoS ONE, 2015).
# Out of some 310,000 compounds screened, about 14,000 (4.5%) showed an effect of 50% or more. The effect is printed as a negative number. What follows is part of a selection rich in strong results, with near analogues and random picks from the rest.
# Target: human ether-à-go-go-related gene (hERG) potassium channel (human, UniProt Q12809)
# Assay: primary screen, population patch clamp on CHO cells stably expressing hERG; higher = less effect of the substance
# 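Further: peak tail current of the secondary pulse compared with the same well before compound.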
# human ether-à-go-go-related gene (hERG) potassium channel, sequence (Q12809 whole entry, looked up): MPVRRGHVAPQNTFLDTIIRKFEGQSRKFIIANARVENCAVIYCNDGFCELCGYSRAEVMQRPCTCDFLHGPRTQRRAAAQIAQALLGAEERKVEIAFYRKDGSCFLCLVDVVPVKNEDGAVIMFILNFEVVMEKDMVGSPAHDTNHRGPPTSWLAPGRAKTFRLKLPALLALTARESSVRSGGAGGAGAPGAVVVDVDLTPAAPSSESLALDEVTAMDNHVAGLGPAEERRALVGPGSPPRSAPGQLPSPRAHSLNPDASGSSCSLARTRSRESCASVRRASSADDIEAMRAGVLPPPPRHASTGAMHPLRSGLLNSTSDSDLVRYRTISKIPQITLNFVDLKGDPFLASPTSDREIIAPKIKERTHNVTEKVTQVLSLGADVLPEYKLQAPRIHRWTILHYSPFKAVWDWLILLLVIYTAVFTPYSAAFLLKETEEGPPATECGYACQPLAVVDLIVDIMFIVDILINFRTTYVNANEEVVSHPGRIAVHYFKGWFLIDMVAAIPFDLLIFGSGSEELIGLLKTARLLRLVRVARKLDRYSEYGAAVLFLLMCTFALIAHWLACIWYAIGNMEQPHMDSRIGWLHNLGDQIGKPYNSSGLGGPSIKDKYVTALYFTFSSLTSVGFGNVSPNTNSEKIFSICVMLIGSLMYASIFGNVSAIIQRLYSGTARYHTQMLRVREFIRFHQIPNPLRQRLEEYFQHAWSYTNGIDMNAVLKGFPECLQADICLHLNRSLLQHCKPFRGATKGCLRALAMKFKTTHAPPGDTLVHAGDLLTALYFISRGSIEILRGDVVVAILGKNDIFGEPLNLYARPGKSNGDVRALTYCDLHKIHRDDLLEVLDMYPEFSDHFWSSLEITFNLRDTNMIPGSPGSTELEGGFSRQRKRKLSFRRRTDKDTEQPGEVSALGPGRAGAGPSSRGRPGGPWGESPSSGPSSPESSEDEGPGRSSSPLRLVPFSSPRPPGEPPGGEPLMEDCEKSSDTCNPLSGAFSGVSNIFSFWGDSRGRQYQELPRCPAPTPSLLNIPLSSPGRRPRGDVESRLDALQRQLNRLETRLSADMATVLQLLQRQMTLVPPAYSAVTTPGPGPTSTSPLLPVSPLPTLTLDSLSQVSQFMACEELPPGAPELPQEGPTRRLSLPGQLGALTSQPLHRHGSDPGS
row,Compound,"hERG current change (%, negative = inhibition) at 10uM [%]"
1,O=C(CN(Cc1ccccc1)C(=O)c1csnn1)NCc1ccc2c(c1)OCO2,-23.4
2,Cc1ccc(N(C(=O)c2nsc(Cl)c2Cl)C(C(=O)NC2CCCC2)c2ccc(O)cc2)cc1C (centres unmarked),9.52
3,CC(C)CNC(C(=O)Nc1ccc([N+](=O)[O-])cc1Br)c1ccccc1.O=C(O)C(=O)O (centres unmarked),-9.16
4,CC1CCN(C(=O)c2nc[nH]c2C(=O)OCCNC(=O)OC(C)(C)C)CC1,4.23
5,Cc1c(N2C(=O)c3ccc(F)cc3C2=O)c(=O)n(-c2ccccc2)n1C,13.6
6,CC1CCC(NC(=O)CCS(=O)(=O)c2ccc3c(c2)oc(=O)n3C)CC1 (centres unmarked),5.15
7,CN1CCN(c2nc3c(c(=O)n(C)c(=O)n3C)n2Cc2cccc(Br)c2)CC1,-55.1
8,CCOC(=O)Nc1sc(C(=O)N(C)C)c(C)c1C(=O)OCC,5.73
9,CC(NC(=O)C1=CC=CN2CCS(=O)(=O)N=C12)c1ccc(Cl)cc1Cl (centres unmarked),-57.9
10,Cc1ccc(NC(=O)C2CC2c2ccccc2)cc1 (centres unmarked),2.96
11,C[C@@H]1NC(=O)c2cc([N+](=O)[O-])cc(I)c2NCCCC[C@@H](C(N)=O)NC(=O)[C@H](CCC(=O)O)NC1=O,-9.34
12,CCCCOC(=O)c1ccc(NC(=O)c2ocnc2C)cc1,-8.8
13,COc1ccc(OCC(=O)N2CCN(C(=O)Cc3ccccc3)CC2)cc1,-32.5
14,Cc1ccc(S(=O)(=O)N2CCC(C(=O)NCCN3CCOCC3)CC2)cc1C,8.7
15,CC(=O)Nc1ccc(NC(=O)CSc2nnc3ccc(-c4ccc(F)cc4)nn23)cc1,16.8
16,COc1cc(NC(=O)Cc2ccccc2)cc(OC)c1,-4.79
17,COc1ccc(/C=N/Nc2cc(N(C)C)nc(N(C)C)n2)cc1,-28.5
18,O=C(N/N=C/c1ccccc1)c1ccc(N2CCCC2=O)cc1,5.87
19,CN1CCC(=C(c2ccc(Cl)cc2)c2ccccn2)CC1.O=C([O-])/C=C\C(=O)[O-],-40.5
20,CCn1c(=O)c2c(cnn2C)c2ccccc21,2.58
21,N#C/C(=C\c1c(F)cccc1Cl)S(=O)(=O)c1ccccn1,3.15
22,Cc1cc(N2CCN(C(=O)c3cccs3)CC2)c(F)cc1[N+](=O)[O-],-67
23,Brc1ccc(CN2CCSCC2)cc1,-65.1

row,Compound,"hERG current change (%, negative = inhibition) at 10uM [%]"
1,CCn1c(SCC(=O)Nc2ccc(OC)cc2)nc2nc3c(cc2c1=O)COC(C)(C)C3,-72.6
2,CC(C)Cc1nnc(NC(=O)C23CC4CC(CC(C4)C2)C3)s1,5.58
3,CN(NC1OC(=O)c2ccccc21)c1ccc(C(F)(F)F)cc1[N+](=O)[O-] (centres unmarked),34.2
4,Cc1cc(C(=O)N2CCCC(N3CCN(c4ccccc4C)CC3)C2)nc(C)n1 (centres unmarked),4.27
5,Cc1ccc(C(=O)N2CCN(c3ncccn3)CC2)o1,13.4
6,COc1cccc(-n2cc(CNC(=O)C3CCC(=O)N(C4CC4)C3)cn2)c1 (centres unmarked),-11
7,O=C(C1CCCN(Cc2ccncc2)C1)N1CCc2ccccc2C1.O=C(O)C(=O)O (centres unmarked),-19.2
8,Oc1cccc(C=NCc2ccccc2)c1,8.22
9,COc1ccccc1CN(CC(=O)NCc1ccc2c(c1)OCO2)C(=O)c1csnn1,-34.2
10,COc1cccc(OC)c1CN1CCCC(C(=O)c2ccccc2SC)C1 (centres unmarked),-72.6
11,Cc1c(N=Cc2ccc(-c3ccc(Cl)cc3)o2)c(=O)n(-c2ccccc2)n1C,-15.3
12,CC1(C)NC(=O)N(CC(=O)O)C1=O,18
13,CCCCn1c(=N)n(CC(O)c2ccccc2)c2ccccc21.Cl (centres unmarked),-64.9
14,Cc1ccc(NC(=O)COC(=O)CCC(=O)c2cccs2)cc1,-6.94
15,O=C(CCNC(=O)c1ccccc1)OCN1C(=O)c2ccccc2C1=O,-5.38
16,CS(=O)(=O)N1CCN(c2nc(-c3ccc(F)cc3)cs2)CC1,-77.2
17,COC1=CC(=O)C(O)=C(CCCCCCC/C=C/CCCCCCCC2=C(O)C(=O)C=C(OC)C2=O)C1=O,-3
18,CCN(c1ccccc1)P(=O)(Nc1ccccc1)Nc1ccccc1,0.944
19,Cc1cccc(NS(=O)(=O)c2cccc(C(=O)N3CCN(c4ccccn4)CC3)c2)c1,-22.7
20,COC(=O)c1cc(S(=O)(=O)NCCc2ccc(Cl)cc2)c[nH]1,-3.4
21,CC(C)c1cc(CN2CCN(C3CCCC3)C(CCO)C2)[nH]n1 (centres unmarked),-5.93
22,CNC(=O)COC(=O)c1cccc(S(=O)(=O)N2CCN(c3ccc(F)cc3)CC2)c1,-0.232
23,Cc1onc(-c2ccccc2Cl)c1-c1nc(-c2ccncc2)no1,-10.9

row,Compound,"hERG current change (%, negative = inhibition) at 10uM [%]"
1,COc1cccc(C(=O)N2CCC(n3nccc3NC(=O)CCOc3ccccc3)CC2)c1,-0.0371
2,Cn1cnnc1SCC(=O)NN(c1ccccc1)c1ccccc1,28.6
3,Cc1ccc(CN2[C@@H](CC(C)C)COCCS2(=O)=O)cc1,-2.46
4,CN(C)S(=O)(=O)c1ccc(N2CCCC2)c(C(=O)Nc2ccccc2OC(F)F)c1,-54.2
5,Cc1noc(C)c1COC(=O)C1COc2ccccc2O1 (centres unmarked),15.2
6,Cc1cccn2c(=O)c3cc(S(=O)(=O)c4ccccc4)c(=N)n(CC4CCCO4)c3nc12 (centres unmarked),-15.3
7,Cc1ccc(CNCCCSc2nc(C)cc(C)n2)cc1.Cl,-52.3
8,CCN(CC)CCCNc1oc(/C=C/c2ccccc2)nc1C#N,-71
9,O=C(Cc1ccc(Cl)cc1)c1c[nH]c(C(=O)NCc2cccnc2)c1,-0.756
10,CCOC(=O)N1CCC(N2Cc3cccc(C(=O)NCc4ccc(C)cc4)c3C2=O)CC1,-42.6
11,CC(=O)c1ccc(OCC(O)COc2ccc(C(C)=O)cc2)cc1,-11.3
12,CC(C)(C)NC(=O)NCc1ccco1,8.48
13,CC(=O)Nc1ccc(SC[C@H](Cc2ccccc2)N2CC[C@@H](C(C)(C)C)CCC2=O)cc1,5.23
14,CCn1c(SCC(=O)Nc2ccc(C(C)=O)cc2)nc2nc3c(cc2c1=O)COC(C)(C)C3,13.8
15,N#Cc1cccc(NC(=O)CN2CCN(Cc3ccccc3)CC2)c1,-65.1
16,O=C(CN1CCN(Cc2ccccc2)CC1)Nc1ccc([N+](=O)[O-])cc1C(=O)Nc1ccccc1F,-77.5
17,O=C(Nc1ccccn1)C1(c2cccs2)CCOCC1,8.48
18,Cc1ccc(-n2nnnc2SCC(=O)N2CCCCC2)cc1,-3.3
19,COc1ccc(S(=O)(=O)Cc2ccc(C(=O)N3CCN(c4ccc(Cl)cc4)CC3)o2)cc1,-55.5
20,COc1ccccc1OC(=O)c1ccc2nsnc2c1,8.28
21,Cc1ccccc1-c1nc2cc(NC(=O)C3CC3)ccc2o1,7.97
22,O=C(Nc1ccccc1)c1ccc(Br)o1,3.15
23,COc1ccc(C(=O)NCCN2C(=O)S/C(=C\c3cccnc3)C2=O)c(OC)c1OC,-9.86

row,Compound,"hERG current change (%, negative = inhibition) at 10uM [%]"
1,CCOC(=O)C1C(=O)C=C(/C=C/c2ccccc2)CC1c1ccc(Cl)cc1 (centres unmarked),-0.716
2,CNC(=S)N(Cc1cccs1)Cc1cc2ccc(OC)cc2[nH]c1=O,6.44
3,CCCCCCCOC(=O)C1=C(C)Nc2ncnn2C1c1cccs1 (centres unmarked),-0.122
4,CCc1ccc(OCc2nnc(SCC(=O)Nc3cccc(C(=O)N4CCOCC4)c3)o2)cc1,-61.4
5,O=C(CN(c1cccc([N+](=O)[O-])c1)S(=O)(=O)c1ccccc1)NCc1cccnc1,-42.2
6,Cc1sc2ncnc(N[C@@H](Cc3ccccc3)C(=O)O)c2c1C,14
7,CCC(C)Cn1c(C(C)O)nc2ccccc21 (centres unmarked),0.00748
8,O=C(c1ccccc1)c1ccc2c(c1)OCCOCCOCCO2,-3.96
9,COc1ccc(CCNCC2C(Oc3ccc(Cl)cc3)C(=O)N2c2ccccc2C)cc1OC.Cl (centres unmarked),-41
10,OCC1(Cc2ccccc2)CCN(Cc2ccccn2)CC1,-9.51
11,COC(=O)C1=C(C(=O)OC)[N+]2=C3N(C(=O)NC2(C)C)[C@H](CO)C[C@@]32c3ccccc3N(Cc3ccccc3)[C@@H]12,-11.2
12,Cc1cccn2c(=O)c3cc(C(=O)NCC4CCCO4)c(=N)n(CCc4ccccc4)c3nc12 (centres unmarked),-76.7
13,Cc1ccc(CNC(=O)C2CCC(=O)N(CCc3cccc(F)c3)C2)cc1 (centres unmarked),-38
14,CC(C)CCNC(=O)C(c1ccco1)N(Cc1ccc(F)cc1)C(=O)c1snc(C(N)=O)c1N (centres unmarked),-22.4
15,CCN(CC)CCN(Cc1cc2cc(C)cc(C)c2[nH]c1=O)C(=S)NCc1ccco1,-52.5
16,O=C(NC(=S)N1CCN(c2ccc([N+](=O)[O-])cc2)CC1)c1ccccc1F,-25.8
17,COc1ccc(OC)c(NC(=O)CSc2ccc(-c3cccnc3)nn2)c1,-17.6
18,O=C(Nc1cccc(Cl)c1)/C(=C\c1cccnc1)NC(=O)c1ccco1,-67
19,CCc1ccc2[nH]c(=O)c(C(c3nnnn3CC3CCCO3)N3CCCc4ccccc43)cc2c1 (centres unmarked),19.8
20,CN(CC(=O)Nc1ccc(N2CCOCC2)cc1)C(=O)CCNC(=O)c1ccc(Br)cc1,3.43
